Here are results for 40 sequences from the OligoGym collection.
Also: reference of the scale not given here.

For the first experiment, the target named is DPRX. In words: pooled miR-30 sensor sort-seq; sequence = guide strand. The following applies: shRNA.
For the sequence TTGGGGTACAGGATGAGCTGGA, the sensor-assay potency score (higher = more potent) is 0.271.
On the same count and under the same terms, as for TAGTGTGTCTGCATTTCTCAGG, the figure is -0.247.
Turning to TTTTGATGAATATGCTTGCATT, the sensor-assay potency score (higher = more potent) was -1.14.
Still for that read-out and setting: as for TTTCCTGTGTGAATGCATCTGG, the figure is 0.364; as for TTCTTAGTGAACATGGTTCGTT, 0.0305; as for TCTTAGTGAACATGGTTCGTTT, -0.457.
With TTTTTGATGAATATGCTTGCAT, the sensor-assay potency score (higher = more potent) turned out to be 0.217.
On to TTTTGCTCTGTGATTCTTGAAC, for which the sensor-assay potency score (higher = more potent) was -0.966.
As for TTGCTTCTTAGTGAACATGGTT, the sensor-assay potency score (higher = more potent) is -0.403.
The same measure, in the same setting: as for TGCTTCTTAGTGAACATGGTTC, the figure is -0.891.
Still for that read-out and setting: as for TATATATTAGGATCTCGGCAGC, the figure is -0.886.

For another experiment, the target named is DQX1. The description is as above. The following applies: shRNA.
Regarding AACACTAGCACATCTCCTGGAA, the sensor-assay potency score (higher = more potent) worked out at 0.212.
Still for that read-out and setting: to TAGGATTGTAAACACTTCGGAG belongs -0.968; to TTGAATCTCAGAAACAATGGAA, 0.304.
As for TAGTATGACACCCAGATCTGAC, the sensor-assay potency score (higher = more potent) was -0.721.
Same read-out and setting: as for TTTTAGTAGTAACACCAGGGAG, the figure is -0.895; as for TATAAAGGCTTCATACACCTGG, 0.178.
The same measure, in the same setting: to TTGCTCGCAATCGTCTTGCCTC belongs -0.154.
Same read-out and setting: as for TTCAGCAGCTCATAGTAGCGGG, the figure is -0.681.
On to TTTAGTAGTAACACCAGGGAGC, for which the sensor-assay potency score (higher = more potent) is -0.54.
The same measure, in the same setting: as for TTCTGGAGCAGGCTGGTCCAGG, the figure is -1.18.
Still for that read-out and setting: as for TTCTGATAGTATGACACCCAGA, the figure is -1.09.
On the same count and under the same terms, to TGAGTGACCACAACCTTTCGGG belongs 0.181.

For the next experiment, the target named is DSPP. The experiment is described as above. The note with it: shRNA.
On to TACTTGAGGTCCATCTTCTTGG, for which the sensor-assay potency score (higher = more potent) was -0.264.
With TTGTCTGTACTGTTATTGCTTC, the sensor-assay potency score (higher = more potent) was -0.739.
Still for that read-out and setting: as for TATCACTGTCATCATCTTCTGC, the figure is -0.312; as for TGTACTGACACATTTGATCTTG, 0.307.
Still for that read-out and setting: to TATGTTGACAACCTCTCCTTGT belongs 0.37; to TTATTAGTGTCTGATGTGCTAT, -0.602; to TTTGCTTTCTCTATGGTTGAGC, 0.0105.
On the same count and under the same terms, as for TATTCTTATCAGTATTTCCATT, the figure is -0.803.
For TTACTGTCACTATCACTGCTGT, the sensor-assay potency score (higher = more potent) was -0.164.
On the same count and under the same terms, as for TTGTGTCTTGACATTGCCTTTG, the figure is -0.762; as for TCTATCACCTTCATGCACCAGG, 0.183; as for TTGCTGCTGTCTGACTTGCTGT, -1.02.
As to TTCACTGCTATCACTGCTGTTG, the sensor-assay potency score (higher = more potent) was -0.29.
TTCACTTGTATTACCCTCGTTT gave a sensor-assay potency score (higher = more potent) of 0.22.
Still for that read-out and setting: to TTTCTGAATTAGCATCATCATT belongs -1.5; to TTTCTCTTGCTGTTGATCTGAG, -0.329.
As for TATGTAGAAAAACTCTTCCCTC, the sensor-assay potency score (higher = more potent) is -0.0837.
